# Test results: PubChem BioAssay AID2401 (Southern Research Specialized Biocontainment Screening …, 2010)
# In all, about 2,200 compounds went through this assay and about 530 (24%) were called active.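 The calls were made as follows: active = inhibition above a set limit at one or more concentrations of the dose series; inactive = inhibition under that limit at every dose.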 A selection follows. Results with a measured potency or affinity are listed apart.
# Assay: S. Typhimurium nonspecific reporter signal inhibition – Salmonella Typhimurium, GFP fluorescence, counter-screen for PhoP regulon inhibitor project, dose response (AID 2401);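 also: S. typhimurium with Mg-insensitive nmpC-GFP reporter grown at 10 µM Mg2+; drop in reporter fluorescence reflects general culture growth inhibition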
# Conditions: 4 h; series mostly up to 150 µM
row,SMILES,outcome
1,O=S(=O)(Nc1ccc2ccccc2c1)c1ccccc1,inactive
2,COc1ccc(N2CCN(C(=O)Nc3ccc(S(=O)(=O)N(C)C)cc3)CC2)cc1,inactive
3,CCc1nc2ccccc2c2nc3ccccc3n12,inactive
4,COC(=O)c1ccc2c(=O)n(CCN3CCOCC3)c(SCC(=O)C(C)(C)C)nc2c1,inactive
5,COC(=O)C1C(=O)C=C(N2CCOCC2)CC1(C)C (stereo not given),inactive
6,CN(C)C(=O)c1cn(N(C)c2ncc(C(F)(F)F)cc2Cl)c(=O)c2ccccc12,inactive
7,Cc1nc2ccccc2n1CC(=O)NCc1ccccc1,inactive
8,CCOc1ccc(N/C=C/C(=O)c2ccc(OC)cc2)c([N+](=O)[O-])c1,inactive
9,O=C(/C=C/c1ccco1)NC(=S)Nc1ccc(N2CCCC2)cc1,inactive
10,O=C1CSC(=S)N1c1ccc(F)cc1,inactive
11,O=C1N=c2ccccc2=C1c1[nH]c(=S)[nH]c1O,inactive
12,Cc1ccccc1-n1nc(-c2ccc(N)cc2)cc1N,inactive
13,CC(=O)N(Cc1ccc(Cl)cc1)c1cnccn1,inactive
14,NCCCC[C@H]1CN=C(N)N1CCC12CC3CC(CC(C3)C1)C2,inactive
15,CCN(c1ccc(OCC(=O)OCC(=O)Nc2ccc(F)c(F)c2F)cc1)S(=O)(=O)c1ccccc1,inactive
16,COc1ccc2nc(SCC(=O)N(C)C3CCCCC3)c(C#N)cc2c1,inactive
17,CC1CCC(NC(=O)C2c3ccccc3C(=O)N2Cc2cccs2)CC1 (stereo not given),inactive
18,Cc1ccc(Nc2nc(CSc3nnc(-c4ccc(F)cc4)n3C)cs2)cc1,inactive
19,CCOc1ccc(NC(=O)Nc2cccs2)cc1,inactive
20,CC(=O)c1sc(NC(=O)COc2ccc([N+](=O)[O-])cc2)nc1C,inactive
21,CCOC(=O)C1=C(C)NC(=O)NC1c1ccsc1 (stereo not given),inactive
22,O=C1c2ccccc2C(=O)N1c1cccc(-c2csc(Nc3ccc4c(c3)OCO4)n2)c1,inactive
23,COC(=O)Cn1cc(C(=O)c2ccco2)c2ccccc21,inactive
24,COC(=O)c1sccc1NC(=O)c1csc2c1CCCC2,inactive
25,COCCNC(=O)CSCc1c(F)cccc1Cl,inactive

row,SMILES,outcome
1,Cn1ncc(Br)c1C(=O)NCc1cccs1,inactive
2,CCOC(=O)c1cnc(SCC(=O)Nc2ccc(N3CCOCC3)c(Cl)c2)nc1N,inactive
3,CCOC(=O)N1CCC(NC(=O)CCC(=O)c2ccccc2)CC1,inactive
4,CNC(=O)c1ccc(-c2ccc(F)cc2)s1,inactive
5,CCCCOC(=O)CSc1nc2c(c(=O)[nH]c(=O)n2C)n1C/C=C(\C)Cl,inactive
6,CCCN(CCC)CCCNS(=O)(=O)c1ccc2c(c1)oc(=O)n2C,inactive
7,O=C1c2[nH]nc(-c3ccccc3O)c2C(c2ccc(F)cc2)N1Cc1ccco1 (stereo not given),inactive
8,COc1ccc(NC(=O)CSc2nnc(-c3cccs3)n2Cc2ccco2)cc1OC,inactive
9,COc1ccc(OC)c(C2C=C(C34CC5CC(CC(C5)C3)C4)NC(=S)N2)c1 (stereo not given),inactive
10,Cc1cc(C)nc(/N=C(\N)Nc2ccc(SC(F)F)cc2)n1,inactive
11,CCn1c(Cc2ccccc2)nnc1SCC(=O)Nc1ccc(S(N)(=O)=O)cc1,inactive
12,Cc1[nH][nH]c(=O)c1C(c1ccc(O)c([N+](=O)[O-])c1)c1c(C)[nH][nH]c1=O,inactive
13,CCCc1[nH][nH]c(=O)c1C(c1ccc(Br)cc1)C(C#N)C#N (stereo not given),inactive
14,CN(CCC(=O)Nc1ccc(Br)cc1)Cc1ccccc1,inactive
15,CCCc1nc2c(o1)CC(CC(C)SCC)CC2=O (stereo not given),inactive
16,O=C(Nc1ccc(Cl)cc1)N1CC=CCC1,inactive
17,C/C(=N/NC(=O)Cc1cccn1C)c1ccccc1,inactive
18,Nc1ccc2nc(SCC(=O)Nc3ccc(N4CCOCC4)c(Cl)c3)sc2c1,inactive
19,COc1cccc(NS(=O)(=O)c2c(C)cc(C)cc2C)c1,inactive
20,COc1ccc(-c2ccc(C#N)c(SCC(=O)NCCc3ccccc3)n2)cc1OC,inactive
21,Cc1ccc(Nc2nc(Cl)nc(N(C)C#N)n2)cc1,inactive
22,c1csc(C2Nc3cccc4cccc(c34)N2)c1,inactive
23,Clc1ccc(OCCn2ccnc2)c2ccccc12,inactive
24,CCOCC(=O)Nc1ccc(F)c(F)c1,inactive
25,Cc1ncoc1C(=O)Nc1cccc(Cl)c1,inactive

row,SMILES,outcome
1,COCCNC(=S)N(Cc1cccnc1)Cc1ccc(OC)c(OC)c1,inactive
2,O=C1NC(=O)C(=C2CCCCCC2)S1,inactive
3,Nc1cc(N2CCCCC2)c(Cl)cc1[N+](=O)[O-],inactive
4,Cc1ccc(N2C(=O)CC(Nc3ccccc3)C2=O)cc1 (stereo not given),inactive
5,COc1ccc(-c2nnc(SCCC(=O)O)n2-c2ccccc2)cc1,inactive
6,Nc1nc(-c2ccc3c(c2)OCCO3)cs1,inactive
7,Cc1ccc(C)c(NC(=S)NCCSc2ccc(Cl)cc2)c1,inactive
8,CCc1cc2c(NCCC(=O)O)nc(C)nc2s1,inactive
9,CC(=O)Nc1ccc(-c2nnc(SCc3c(C)cc(C)cc3C)n2C)cc1,inactive
10,c1ccc(CSc2snnc2-c2ccccc2)cc1,inactive
11,CCn1c(SCC(=O)Nc2ccc3c(c2)oc2ccccc23)nnc1-c1ccc(N)cc1,inactive
12,NNC(=O)CNC(c1ccccc1)c1cc(Br)ccc1NC(=O)c1ccc(Br)cc1 (stereo not given),inactive
13,Cc1cccc(N2CCN(CC(=O)Nc3nccs3)CC2)c1C,inactive
14,FC(F)(F)c1cccc(NC(=S)NCCN2CCOCC2)c1,inactive
15,Cc1cc(C)cc(-n2c(C)cc(C=C(C#N)C#N)c2C)c1,inactive
16,CCOC(=O)C1=C(C)Nc2nc3ccccc3n2C1c1cccs1 (stereo not given),inactive
17,Cc1ccc(C(=O)Oc2cccc(NC(=O)c3cccs3)c2)cc1S(=O)(=O)N1CCOCC1,inactive
18,COc1c(Cl)cnn(-c2ccc(C)cc2)c1=O,inactive
19,CCc1c(C)c2cc(Cl)c(O)c(CN3CCCCC3)c2oc1=O,inactive
20,CCc1ccc(NC(=O)c2noc3c2CCc2ccccc2-3)cc1,inactive
21,C=CCOc1ccc(/C=N/NC(=O)CN(c2cc(Cl)ccc2OC)S(=O)(=O)c2ccc(C)c([N+](=O)[O-])c2)cc1,inactive
22,O=C(NCCc1cn2ccccc2n1)c1ccccc1F,inactive
23,Cc1nc(SCC(=O)NC(C)c2ccccc2)c2oc3ccccc3c2n1 (stereo not given),inactive
24,COc1ccc(C(=O)N2CCc3cc(OC)c(OC)cc3C2)cc1OC,inactive
25,Cc1ccc(S(=O)(=O)NNC(=O)c2ccc(O)cc2)cc1,inactive
